# This is a sample that favours compounds with a hit; in the whole collection about 10% have one here.
# HP1b binding inh = inhibitors of HP1-beta chromodomain binding to methylated histone tails; P83916; AlphaScreen HP1-beta / biotin-H3K9me3 peptide binding; Potency, µM (highest dose often 114 µM), actives largely listed as inhibitors; actives 0.56% (n = 390,000); AID 540317; further: nearly all actives have a fitted effect of over 70% in size
#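 HP1-beta protein (50 nM final) preincubated 30 min at room temperature with biotinylated H3(1-18)K9me3 peptide (50 nM) in PBS pH 7.4, 0.01% Tween-20, then compound added for 30 min. AlphaScreen streptavidin donor/nickel chelate acceptor beads (10 ug/mL final), 30 min dark, luminescence read.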
# GLS inhibitor = blocks human kidney-isoform glutaminase activity. actives 0.21% (n = 410,000). AID 624170. O94925. Potency, µM (series often up to 45.5 µM), most hits filed as inhibitors. GLS enzymatic activity, qHTS titration
#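 Two-point fluorescence kinetic (t0, 30 min RT) for hKGA; glutamate detected via glutamate oxidase–HRP–Amplex Red. Substrate: 1 mM L-glutamine solution; buffer 45 mM KH2PO4, pH 8.2.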
# G9a inh = G9a (human) methyltransferase inhibition; Q96KQ7; G9a H3K9 monomethylation, AlphaScreen, 2 h; Potency, µM (series often up to 102 µM), hits mostly inhibitors; actives 8.8% (n = 350,000); AID 504332; further: nearly all actives have a fitted effect of over 75% in size
#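 Quantitative HTS format: methyltransferase activity on a biotin-tagged H3K9 peptide is measured by AlphaScreen, using a rabbit anti-monomethyl-H3K9 antibody with streptavidin donor and anti-IgG acceptor beads. Final levels are 20 nM enzyme, 500 nM peptide, 20 uM SAM; 2 h RT.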
# BAZ2B block = blocks human BAZ2B | AlphaScreen BAZ2B-H3K14Ac peptide displacement | AID 504333 | Q9UIF8 | actives 4.4% (n = 360,000) | Potency, µM (top dose mostly 114 µM), most hits filed as inhibitors; further: nearly all actives have a fitted effect of over 60% in size
#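 Complex of BAZ2B and biotin-H3K14Ac (50 nM apiece) forms over 30 min at RT, then faces library compounds up to 110 uM for another 30 min; AlphaScreen beads added, 20 min dark incubation, luminescence read.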
# JMJD2A Tudor = JMJD2A Tudor domain (human) inhibition | AlphaScreen JMJD2A-Tudor / H3K4me3 peptide binding | actives 4.4% (n = 390,000) | Potency, µM (titrated, usually from 114 µM), usual class: inhibitors | AID 504339; further: nearly all actives have a fitted effect of over 50% in size
# Target sequence (O75164 whole entry, looked up, the tested form may be a part): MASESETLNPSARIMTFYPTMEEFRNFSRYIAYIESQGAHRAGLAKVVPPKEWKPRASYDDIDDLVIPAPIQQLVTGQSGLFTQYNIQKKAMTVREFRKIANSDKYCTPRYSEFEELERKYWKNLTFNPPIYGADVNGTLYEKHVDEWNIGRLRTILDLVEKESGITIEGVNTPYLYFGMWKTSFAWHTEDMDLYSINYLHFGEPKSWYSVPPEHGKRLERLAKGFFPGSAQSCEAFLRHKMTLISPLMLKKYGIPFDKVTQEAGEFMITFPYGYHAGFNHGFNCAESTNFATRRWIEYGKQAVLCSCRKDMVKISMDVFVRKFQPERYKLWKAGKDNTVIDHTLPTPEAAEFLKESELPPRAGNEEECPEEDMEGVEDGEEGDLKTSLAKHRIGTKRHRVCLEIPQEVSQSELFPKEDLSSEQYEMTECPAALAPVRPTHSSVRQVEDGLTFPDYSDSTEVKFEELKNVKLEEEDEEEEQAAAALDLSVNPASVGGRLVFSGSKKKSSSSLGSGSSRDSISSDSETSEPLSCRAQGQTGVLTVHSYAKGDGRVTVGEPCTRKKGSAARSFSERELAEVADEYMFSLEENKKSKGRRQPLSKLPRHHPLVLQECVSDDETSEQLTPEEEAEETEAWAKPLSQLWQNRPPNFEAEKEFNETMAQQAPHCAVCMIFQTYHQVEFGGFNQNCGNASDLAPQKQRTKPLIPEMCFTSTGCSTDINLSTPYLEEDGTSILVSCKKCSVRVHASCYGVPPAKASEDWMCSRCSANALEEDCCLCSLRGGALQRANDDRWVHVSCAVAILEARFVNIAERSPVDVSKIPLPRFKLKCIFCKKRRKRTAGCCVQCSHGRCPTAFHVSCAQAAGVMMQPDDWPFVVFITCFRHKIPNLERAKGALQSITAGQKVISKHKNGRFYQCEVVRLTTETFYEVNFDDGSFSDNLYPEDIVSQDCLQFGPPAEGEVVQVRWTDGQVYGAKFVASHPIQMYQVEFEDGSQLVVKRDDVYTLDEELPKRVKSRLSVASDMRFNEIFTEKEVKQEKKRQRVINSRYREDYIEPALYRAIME
# A number is an active result; n = inactive; u = inconclusive; x = no result given; ! = a repeat was not active; [ ] = another dose, or the depositor's remark. The call rests on the fitted dose curve; in most records, active means well fitted curve in the direction sought with a large enough effect; inconclusive means small, poorly fitted or top-dose-only effect, or another doubt; inactive means no such curve, though single readings can be large; an effect the other way counts as inactive or inconclusive.
SMILES,HP1b binding inh,GLS inhibitor,G9a inh,BAZ2B block,JMJD2A Tudor
Cc1ccc(C(=O)Nc2ccc(S(=O)(=O)NC3=NCCCCC3)cc2)c(C)c1,n,n,n,n,n
O=C(Nc1cccc(S(=O)(=O)NC2=NCCCCC2)c1)C1COc2ccccc2O1 (centres undefined),n,n,50µM,56µM,u
O=C(Cc1ccc([N+](=O)[O-])cc1)Nc1ccc(Cl)cc1,n,n,40µM,n,n
COc1cc(C(=S)N2CCOCC2)cc(OC)c1OC(=O)c1ccccc1[N+](=O)[O-],n,n,u,n,n
COc1cccc(CNC(=O)c2ccc(-n3c(C)cc4c3CCCC4)cc2)c1,n,n,u,n,n
CC(Sc1nncn1C)C(=O)Nc1ccc(S(N)(=O)=O)cc1 (centres undefined),n,n,x,n,n[11.4 µM]
CC1(C)OC(=O)C2=C(C[C@@H](CCOCc3ccccc3)O[C@@H]2c2ccc(F)cc2)O1,x,n,x,x,x
COc1cc(C2C=C(c3cccs3)Nc3ncnn32)cc(OC)c1OC (centres undefined),n,n,32µM,n,u
Cc1ccc(C)c(CN2C(=O)c3ccccc3S(=O)(=O)c3ccc(C(=O)N4CCN(c5ccccn5)CC4)cc32)c1,n,n,u,u,n
CC(=O)O[C@]1(C(C)=O)CC[C@H]2[C@@H]3C=CC4=CC(=O)C=C[C@]4(C)[C@H]3CC[C@@]21C,n,n,n,n,n
COc1ccc(NC(=O)Cn2nnnc2-c2ccccc2F)c(C)c1,n,n,n,n,n
Cc1ccc(-c2cnc(-c3ccccc3C(=O)O)o2)cc1,n,n,50µM,n,n
COc1ccc(C(=O)Nc2cc([N+](=O)[O-])ccc2N2CCCC2)cc1,n,n,u,n,n
O=C1CCC(=O)N1c1nc2n(n1)C(c1ccccc1)C=C(c1ccc(Br)cc1)N2 (centres undefined),n,n,25µM,u,u
COc1ccc2cc3c(N)nn(C(=O)c4ccc(OC)c(OC)c4)c3nc2c1,n,n,u,79µM,n
CCc1ccc2occ(CC(=O)Nc3nnc(C)s3)c2c1,n,n,n,n,n
COc1ccc(CCNC(=O)C(=O)Nc2ccc(C)cc2)cc1OC,n,n,n,n,n
c1cc2c(cc1C1CCCCC1)c1c3n2CCCNC3CCC1 (centres undefined),u,n,18µM,35µM,45µM
CC(=O)Nc1c(C)nn(-c2ccccc2)c1N1CCC(C(=O)NCc2cccc(F)c2)CC1,n,n,n,n,n
Cc1cc(C)c[n+](CC(=O)c2ccc(C)c([N+](=O)[O-])c2)c1,n,n,x,n,n
CCCCSCc1nc2nc(Cl)c(Cl)nc2[nH]1,x,n,x,x,x
COc1ccc(S(=O)(=O)Cc2ccc(C(=O)NC3CCCCCC3)o2)cc1,n,n,x,n,n
C=CCn1c(C)cc(C(=O)CSc2nc(N)cc(N)n2)c1C,n,n,31.6µM,u,n
CC(=O)NS(=O)(=O)c1ccc(NC(=O)/C=C/c2ccc(C)o2)cc1,u,n,22µM,n,35µM
Cc1ccccc1C(=O)N(Cc1ccc(N(C)C)cc1)Cc1ccco1,u,n,13µM,35µM,45µM
SMILES,HP1b binding inh,GLS inhibitor,G9a inh,BAZ2B block,JMJD2A Tudor
N#Cc1ccc(NC(=O)Cn2c3[n+](c4ccc(C(F)(F)F)cc42)CCCCC3)cc1,n,n,u,n,14µM
CC(=O)Nc1cccc(C(=O)OCC(=O)Nc2c(C)nn(-c3ccccc3)c2C)c1,n,n,39.8µM,n,n
COc1ccc(-c2ccc(SCC(=O)c3cccs3)nn2)cc1OC,n,n,50µM,n,n
CCOC(=O)CNC(=O)CSc1nc2sc(C)c(C)c2c(=O)n1C,n,n,44.7µM,n,n
Cc1ccc2c(c1)C(c1ccccc1)N(C(=O)c1ccccc1F)CC(=O)N2 (centres undefined),n,n,n,n,n
Cc1ccc(C2OCC(C)([N+](=O)[O-])CO2)cc1 (centres undefined),n,n,x,x,n
CCCCC(c1nnnn1CCOC)N1CCN(C(=O)c2ccco2)CC1 (centres undefined),n,n,u,50.1µM,n[11.4 µM]
COc1cccc(-c2nc3c(C#N)c[nH]n3c2NC2CCCC2)c1OC,n,u,n,n,n
Cc1noc(C)c1-c1cc(NC2CCNCC2)ncn1,x,x,n[0.501 µM],x,x
CCCCNS(=O)(=O)c1ccc2nc(-c3cccs3)cc(C(=O)NCC(OC)OC)c2c1,x,x,n,n,x
O=C(N/N=C/c1ccc(O)c(O)c1)c1cc(-c2ccccc2)nc2ccccc12,n,13µM,45µM,u,u
N#CC1=C(N)Oc2c(ccc3ccccc23)C1c1ccsc1 (centres undefined),n,u,45µM,n,n
Oc1ccccc1C=NN=Cc1c(O)ccc2ccccc12,n,n,x,x,n
CCC(C)Nc1ccc(NC(C)CC)cc1 (centres undefined),u,n,n[0.501 µM],35.5µM,39.8µM
O=C(Nc1ccccc1)N1CCCC2(CCN(C(=O)c3csnn3)CC2)C1,x,x,n[12.7 µM],x,x
COc1ccccc1-n1cc(-c2ccccc2)c2c(=S)nc[nH]c21,n,n,n,n,n
CC1(C)CC(=O)C(C=Nc2ccccc2C(=O)O)=C(O)C1,n,n,n,n,n
COc1cc(-c2ccccc2)[nH]c(=S)n1,n,n,n[2.33 µM],u,n
O=C(N/N=C/c1ccc(N2CCOCC2)s1)c1ccccc1Cl,n,n,u,n,u
O=C(O)COc1ccc(/C=N/NC(=O)C2CCCN2S(=O)(=O)c2ccc(Cl)cc2)cc1 (centres undefined),n,n,45µM,n,n
COc1cc(/C=N/N=C(/C(=O)c2ccccc2)c2ccccc2)cc(OC)c1O,u,n,u,u,44.7µM
Cc1cc(NC(=O)CN2C(=O)c3ccccc3S2(=O)=O)no1,n,n,25µM,n,n
CCOC(=O)c1[nH]c2ccc(OC)cc2c1NC(=O)OC,n,n,n,n,n
CCCCc1ccc(/C=C2\C(=O)c3ccccc3C(O)=C2C(=O)OCC)cc1,x,x,6.3µM,22µM,x
Cc1cccc(NC(=O)CN2C(=O)N/C(=C/c3cc(C)n(C)c3C)C2=O)c1,n,n,56µM,u,n
SMILES,HP1b binding inh,GLS inhibitor,G9a inh,BAZ2B block,JMJD2A Tudor
S=c1[nH]cc(-c2ccccc2)[nH]1,n,n,n,n,25µM
CCOC(=O)CCc1c(C)nc(SCc2ccc(C(=O)O)cc2)c(C#N)c1C,n,n,n,n,n
O=C(Nc1ccc(Cl)cc1)C1Cc2c(-c3ccccc3)ccnc2O1 (centres undefined),x,n,x,x,x
COc1ccc(NC(=O)CSc2nnc(Cc3cccs3)n2-c2ccc(C)cc2)cc1,n,n,35µM,n,u
CCCCn1nnnc1C(c1cccc2ccccc12)N1CCN(C/C=C/c2ccccc2)CC1 (centres undefined),x,n,x,x,x
COc1ccc(N2CCN(C(=O)c3cn(CC4CCCCC4)nn3)CC2)cc1,n,n,35.5µM,u,u
COc1cccc(NC(=O)CN(C)C(=O)C(Sc2ccccc2)c2ccccc2)c1 (centres undefined),n,n,n,n,n

# Screens deposited in PubChem BioAssay by National Center for Advancing Translational Sciences (NCATS).
